This is part of a sample that, as a whole, favours compounds with a hit. Of some 83,000 tested, about 20% had one in any assay.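 The endpoint reported here, percent growth, reads 100 for growth as untreated, 0 for no net growth and -100 for all cells dead.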 A number with no mark means an inactive call. Calls of active or inactive are those of the source. How the source made its calls: active means growth percent below 10; inactive means the rest.

The subject of this assay is SK-MEL-2 melanoma. In words: NCI-60 one-dose screen, 48 h (100 = growth as untreated, 0 = no growth, -100 = all killed). The note with it: 10 µM unless noted.
Regarding `Cc1cc(C)c(S(=O)(=O)N2CCN(c3cc4c(cc3F)c(=O)c(C(=O)O)cn4C3CC3)CC2)c(C)c1`, the growth is 90.5%.
As for `CCn1cc(C(=O)O)c(=O)c2cc(F)c(N3CCN(S(=O)(=O)c4ccc(OC)c(OC)c4)CC3)cc21`, the growth was 91.8%.
The same measure for `Cc1ccc(S(=O)(=O)OCC(=O)Nc2ccc(C(=O)O)c(O)c2)cc1`: 39.5%; for `O=S(=O)(c1ccccc1)n1ccc(-c2ccc3c(c2)CCO3)n1`: 86.5%; for `Clc1ccc(-c2nc(-c3ccco3)cn3ccnc23)cc1`: 100%.
The same measure for `CCn1cc(C(=O)O)c(=O)c2cc(F)c(N3CCN(S(=O)(=O)c4cccc5ccccc45)CC3)cc21`: 8.82% (active); for `O=P([O-])(O)OP(=O)([O-])O.[NH-][C@H]1CCCC[C@@H]1[NH-].[OH-].[OH-].[Pt+4]`: 117%.
The value for `O=C(CC(O)c1ccncc1)c1ccccc1` (centres undefined) was 57.1%; that for `O=c1oc2c([nH]c3ccc4ccccc4c32)c2ccccc12` was 107%.
As to `Nc1c(C(=O)Nc2ccccc2)sc2nc3c(cc12)CCC3`, the growth was 86%.
Regarding `COc1ccc(C2CC(c3cccs3)=NN2c2ccc(S(=O)(=O)NC(=O)NCc3cccc(OC)c3)cc2)cc1` (centres undefined), the growth is 57.6%.
On to `COc1cc(NC(=O)CSc2nc3ccc(C)cc3c(=O)n2-c2ccccc2)cc(OC)c1OC`, for which the growth was 86.5%.
The value for `Cc1ccc(S(=O)(=O)OC2COCOC2C(OS(=O)(=O)c2ccc(C)cc2)C2OCOCC2OS(=O)(=O)c2ccc(C)cc2)cc1` (centres undefined) was 104%; that for `CC(=O)Nc1ccc(S(=O)(=O)N2C(=O)CCC2C(=O)Nc2ccc(Br)cc2)cc1` (centres undefined) was 36.1%; that for `O=C(O)c1ccc(-n2c(=O)c3ccccc3c3ccccc3c2=O)cc1` was 93%.
Take `CS(=O)(=O)N(c1cc(-c2ccc3ncnc(Nc4cccc(Cl)c4)c3c2)cnc1Cl)S(C)(=O)=O`: the growth was -20% (active).
As for `CN(C)c1ncc(-c2ccc(C(F)(F)F)cc2)c(NC2CCCCCC2)n1`, the growth is 56.6%.
The same measure for `O=S(=O)(NCCNc1cc(-c2cn(-c3ccccc3)nc2-c2ccccc2)ccn1)c1cccc2ccccc12`: 89.5%; for `CC/C=C\C[C@H](O)C/C=C1/C(=O)C(Cl)=C[C@@H]1C/C=C\CCCC(=O)O`: 54%.
The value for `CC[C@H](C)[C@@H]1NC(=O)[C@H]([C@@H](C)O)NC(=O)C(Cc2ccccc2)NC(=O)[C@@H]2CCCN2C(=O)C(C(C)C)NC(=O)C(Cc2ccccc2)NC(=O)CNC(=O)[C@@H]2CCCN2C1=O` (some centres undefined) was 88.9%; that for `O=C(Nc1cc(C(F)(F)F)cc(C(F)(F)F)c1)Nc1ccc(OCc2nnc(-c3ccc(Cl)cc3)o2)c(F)c1` was -37.9% (active).
As for `Oc1ccc(N=Cc2ccccc2)cc1`, the growth is 94%.
`Nc1ccccc1C#C/C=C\C#Cc1cccc(O)c1`: the growth is 20.2%.
The value for `CCn1cc(C(=O)O)c(=O)c2cc(F)c(N3CCN(S(=O)(=O)c4ccc(Cl)cc4Cl)CC3)cc21` was -18.1% (active); that for `COc1cc(CNC(=O)CSc2nc3ccccc3c(=O)n2Cc2cc(OC)c(OC)c(OC)c2)cc(OC)c1OC` was 95.9%; that for `COc1cc(CCn2nnc3c(NCCCCO)ncnc32)cc(OC)c1` was 124%.
Take `C/C(=C\c1csc(C)n1)[C@@H]1C[C@@H]2O[C@]2(C)CCC[C@H](C)[C@H](O)[C@@H](C)C(=O)C(C)(C)[C@@H](O)CC(=O)N1`: the growth is -46.7% (active).
The value for `COc1ccc(S(=O)(=O)N2CCN(c3cc4c(cc3F)c(=O)c(C(=O)O)cn4C3CC3)CC2)c(OC)c1` was 105%; that for `CC[C@]1(O)C[C@@H]2CN(Cc3c([nH]c4ccccc34)[C@@](C(=O)OC)(c3cc4c(cc3OC)N(C)[C@H]3[C@@](O)(C(=O)OC)[C@H](OC(C)=O)[C@]5(CC)[C@@H]6C[C@@H]6CN6CC[C@]43[C@@H]65)C2)C1` was 9.71% (active).
Consider `COC1=CC(c2ccc[nH]2)=N/C1=C\c1[nH]c(C)c(C(=O)CCCCC(=O)Oc2ccc3c(c2)CCC2C3CC[C@]3(C)[C@@H](O)CC[C@@H]23)c1C` (some centres undefined), for which the growth is 70.5%.
On to `N#Cc1ncc(-c2ccc(F)c(F)c2F)c(NC2CCCCCC2)n1`, for which the growth was 95.8%.
Take `O=C(O)c1cn(C2CC2)c2cc(N3CCN(S(=O)(=O)c4ccc(Cl)c(Cl)c4)CC3)c(F)cc2c1=O`: the growth is -9.56% (active).
The same measure for `CCCCCCCCCCCCOB(OCCCCCCCCCCCC)OCCCCCCCCCCCC`: 108%.
Consider `CNC(C)=O`, for which the growth was 104%.
As to `COc1cc2nc(N3CCC[C@@H](NC4=CC(=O)c5ccccc5C4=O)C3)nc(N)c2cc1OC`, the growth was 109%.
For the molecule `COC(=O)[C@H]1[C@H](OC)[C@@H](OC(=O)/C=C/c2ccncc2)CC2CN3CCc4c([nH]c5cc(OC)ccc45)[C@@H]3C[C@@H]21` (some centres undefined), the growth is 103%.
The value for `Clc1nc(-c2cccnc2)nc2sc3c(c12)CCCCCC3` was 105%; that for `O=c1oc2cc(OS(=O)(=O)c3ccc(F)cc3)ccc2c2c1CCCCC2` was 72%.
Take `CC(=O)C1CCC(C)=CC1=O` (centres undefined): the growth was 94.3%.

(Values after PubChem BioAssay (NCI).)
